In the library only some 1.4% were active in any assay of this set; here they are far more common.
PrP 5UTR inh – inhibition of PrP 5' UTR reporter expression. cell-based PrP 5' UTR mRNA reporter, plate reader. inhibition, % (concentration not given with the values). 0.35% of 340,000 active. AID 488862, 2010; in the data active = inhibition above about 52%; also: 0 = median of the neutral control wells
BJeLR lethal – MLPCN primary cell-based screen for lethality selective to Ras in HRASV12 cells; inhibition, % (test concentration not listed); 0.17% of 300,000 active; BJeLR (HRASV12) viability, CellTiter-Glo ATP luminescence, 48 h; in the data active = inhibition above about 50%
RN4220 kill – growth inhibition of S. aureus RN4220, primary screen, OD600. inhibition, % (concentration not given with the values). 0.33% of 330,000 active. 16 h; in the data active = inhibition above about 85%;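 also: plate controls were untreated cells for no effect and reference antibiotic for full effect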
ugtP null kill – growth inhibition of ugtP-null S. aureus, primary screen, RN4220 ugtP deletion, OD600; 16 h; growth inhibition, % (no concentration beside the values); 0.54% of 330,000 active; in the data active = growth inhibition above about 68%;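 also: plate controls were untreated wells for no effect and antibiotic for full effect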
PfHsp40 rescue – rescue of yeast from PfHsp40 toxicity, primary screen, S. cerevisiae, ATP luminescence; S. cerevisiae expressing PfHsp40, growth rescue; 0.68% of 340,000 active; growth rescue, % at 12.5 µM; in the data active = growth rescue above about 28%, passing the limit was not always enough;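 also: yeast W303a lacking pdr1 and pdr3 grown in galactose medium; growth measured after three days at 30 °C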
Y pestis TopoI – Yersinia pestis topoisomerase I inhibitors, primary screen, biochemical, cleavage product accumulation, plate reader, single point; Y. pestis Topo-I cleavage product accumulation; 0.064% of 360,000 active; DNA topoisomerase I (Yersinia pestis CO92); activity, % at 10 µM; in the data active = activity above about 50%, passing the limit was not always enough
Active calls of the source: *; . = not tested or not shown.

SMILES	PrP 5UTR inh	BJeLR lethal	RN4220 kill	ugtP null kill	PfHsp40 rescue	Y pestis TopoI
OCCC1CC(O)C(O)[C@@]2(OCc3ccccc32)O1 (stereo partly drawn)	.	.	7.1	0.3	.	.
COc1ccccc1N1CCN(C(=O)c2c(C)cc(=O)oc2C)CC1	-22.6	-0.6	-9.9	1.8	-0.1	-5.4
COC(=O)c1cccc2c1-c1ccccc1/C2=N/O	-10.1	4.0	.	.	331.5*	-3.3
COC(=O)c1sc(C(C)(C)C)cc1CSc1ccccc1	-27.4	-8.9	3.9	83.7*	-1.6	16.9
CC1=CC2=NC(=O)/C(=C\c3cccn3CCOc3cccc(C)c3)C(=N)N2O1	-16.9	3.4	1.7	7.2	44.2*	8.3
COc1cc(CCCN2C(=S)NCC2CC2CCCCC2)cc(OC)c1OC (stereo not drawn)	.	.	2.7	-7.0	.	.
C=CC[C@@H](Cc1ccc(F)cc1)C(=O)OC[C@H]1CCCN1C(=O)[C@@H](CC=C)CC(=O)N[C@H](CO)Cc1ccccc1	-10.0	.	.	.	14.6	11.5
CC(C)c1nc(SCC(=O)Nc2ccc(N3CCOCC3)cc2)c2ccccc2n1	-5.0	-14.7	-5.2	-5.3	25.4*	3.0
Cc1cc(C(=O)COC(=O)c2cc(Cl)ccc2N)c(C)n1Cc1ccco1	-124.3	-11.9	82.0	99.4*	-0.8	2.3
COc1cc2nc3n(c(=O)c2cc1OC)-c1cc2ccccc2cc1C(=O)NC3Cc1ccccc1 (stereo not drawn)	.	.	.	.	.	65.1*
COc1cc(/C=C/c2cc[n+](C)cc2)ccc1OCC(=O)Nc1ccc(Cl)c(Cl)c1	-4.1	4.8	78.0	100.1*	0.1	-35.6
Cc1ccc(Cl)cc1C1=CC(=O)C[C@H](c2ccc(F)cc2)C1	-11.2	.	.	.	3.6	69.3*
COc1cc(/C=N/NC(N)=S)cc(Br)c1OCc1ccccc1F	-13.6	1.6	.	.	3.1	-2.9
NC1=NCC(Cc2ccc(O)cc2)N1CCc1cc(C(F)(F)F)cc(C(F)(F)F)c1 (stereo not drawn)	.	.	0.3	-1.9	.	.
COC(=O)c1cccc2c1-c1ccccc1C2=NO	.	.	-0.8	20.6	.	.
C/C(=N\NC(=O)c1cc(-c2cccnc2)nc2ccccc12)c1ccc(O)cc1O	31.7	21.8	.	.	77.7*	2.6
Cc1ccccc1-n1c(C)cc(/C=C(\C#N)C(=O)NCC2CCCO2)c1C (stereo not drawn)	5.8	2.9	0.5	-0.4	30.3*	5.5
CCOC(=O)C1C2COc3ccccc3C2N2C(=O)c3cc(F)c(F)cc3NC(=O)[C@@]12C (stereo partly drawn)	.	.	3.3	2.2	.	.
CCCC(CN1CCCC1CN1C(N)=NCC1Cc1ccccc1)N1CC(Cc2ccccc2)N(CCc2ccc(Cl)c(Cl)c2)C1=N (stereo not drawn)	.	.	100.8*	100.5*	.	.
Cc1cc(C)cc(NC(=O)c2ccc([N+](=O)[O-])o2)c1	-40.8	-14.7	93.3*	94.1*	13.2	2.2
CCOC(=O)c1sc(NC(=O)c2ccc(S(=O)(=O)N3CCCCC3)cc2)nc1-c1ccccc1	-16.7	4.9	-1.5	5.4	-1.4	-8.6
CCCCNC(=O)c1c(O)c2cccc3c2n(c1=O)CCC3	-1.3	-8.2	-10.7	-1.4	9.0	0.6
COC(=O)C(O)(c1ccc(NC(=S)NC(=O)c2ccc(Cl)cc2Cl)cc1)C(F)(F)F (stereo not drawn)	-12.0	-4.1	5.2	85.9*	-0.2	-8.6
FC(F)(F)c1cccc(N2CCN(C(=S)NC3CCCCC3)CC2)c1	-16.5	2.3	-2.0	-26.6	36.6*	16.2
CCOC(=O)c1c(-c2ccccc2)nc2ccc(C)cn12	-59.9	2.5	8.8	-2.1	206.6*	15.5
SMILES	PrP 5UTR inh	BJeLR lethal	RN4220 kill	ugtP null kill	PfHsp40 rescue	Y pestis TopoI
O=C1OC(CN2CCOCC2)CN1N=Cc1ccc([N+](=O)[O-])o1 (stereo not drawn)	-30.8	.	100.2*	99.6*	-1.1	0.1
C=CCn1c(SC(F)F)nc2scc(-c3ccco3)c2c1=O	-9.4	9.4	7.0	95.2*	-2.3	32.8
COc1cc2c(c(OC)c1OC)-c1ccc(O)c(=O)cc1[C@@H](N)CC2	-13.1	.	-1.9	5.3	352.2*	4.2
Fc1cccc(C=NNC(=S)Nc2ccccc2Cl)c1	.	.	1.0	93.3*	.	.
NC(=O)c1oc2ccccc2c1NC(=O)c1ccc([N+](=O)[O-])o1	45.1	-7.9	100.0*	100.4*	0.7	0.1
CCN1C(=O)C2C(c3ccc(-c4ccc(C(C)=O)cc4)c(OC)c3)N3CCCC[C@@]3(C(=O)OC)C2C1=O (stereo partly drawn)	.	.	1.5	6.1	.	.
COc1ccccc1C(=O)O/N=C(\N)c1ccccn1	-67.3	9.4	2.2	8.8	-1.8	2.9
CC1Cc2ccccc2N1C(=S)NC(=O)c1cccc(Br)c1 (stereo not drawn)	7.8	9.0	56.6	85.2	145.8*	-0.6
CCOc1ccc(N=C2NC(=O)S/C2=C\c2ccc(N(C)C)cc2)cc1	-36.6	-4.8	12.3	15.5	0.4	6.8
COc1cccc(N2C(CC(C)=O)c3ccccc3S2(=O)=O)c1 (stereo not drawn)	.	.	4.3	-0.6	.	.
CCN1/C(=C/C=C/c2oc3ccc4ccccc4c3[n+]2CC)Oc2ccc3ccccc3c21	.	.	98.4*	99.3*	.	.
COC(=O)C1=CC(C(=O)OC)C2C3=C(C(=O)[C@@]2(C)NC(=O)c2ccccc2)C(C)n2c(=O)n(C)c(=O)n2C3C1 (stereo partly drawn)	.	.	3.1	3.5	.	.
N/C(Cc1ccc(Cl)cc1Cl)=N\OC(=O)c1ccccc1F	-8.3	-4.1	-0.6	-0.4	155.8*	5.0
Nc1nc(-c2ccc(Oc3ccccc3)cc2)cs1	-70.7	3.2	3.9	62.7	185.2*	6.6
CCOc1ccccc1N1CCN(C(=O)c2cc(-c3cc(OC)ccc3OC)nc3ccccc23)CC1	-1.2	-7.6	13.3	-5.0	31.0*	37.3
O=C1c2ccccc2NC(c2ccc(-c3cccc(F)c3)o2)N1O (stereo not drawn)	-57.4	.	11.4	-30.0	108.7*	-2.1
COc1ccc(C2CC(=O)C=C(c3ccc4ncccc4c3)C2)cc1 (stereo not drawn)	.	.	-0.1	5.2	.	.
Cc1ccc(-c2nnc(N3CCC(C)CC3)c3ccccc23)cc1	-19.5	2.9	-1.6	-9.3	10.1	-10.8
FC(F)C(F)(F)c1cc(-c2ccc(Cl)cc2)n[nH]1	.	6.0	-11.0	-21.0	.	-3.8
O=C(C=C1NC2(CCCC2)Cc2ccccc21)N1CCOCC1	.	.	3.4	0.8	.	.
CC1CCN(c2nc(-c3ccccc3)cc(C(F)(F)F)n2)CC1	-22.4	4.6	-0.2	87.5*	0.7	5.3
COc1cccc(-c2nc(=S)c3c(n2Cc2ccco2)CCCC3)c1	-22.4	-15.2	-3.3	85.5*	2.8	-0.7
CC(=O)OCC1OC(CC=NOC2OC(COC(C)=O)C(OC(C)=O)C(OC(C)=O)C2OC(C)=O)C=CC1OC(C)=O (stereo not drawn)	.	.	6.4	2.4	.	.
CC1CC(C)CN(C(=O)C2CCC(CNc3c(N4CCCCC4)c(=O)c3=O)CC2)C1 (stereo not drawn)	-17.1	9.1	2.4	0.9	53.1*	6.4

Bioassay records: PubChem BioAssay, several laboratories
